Records with an inconclusive call do not appear. The source made the active and inactive calls. Calls follow the shape of the dose curve; as a rule, active = well fitted cell-killing curve with a large enough effect in the repeat runs; inconclusive = weak or mixed curves, or effect the other way; inactive = no such curve, though single readings can be large or run the other way.

Among the data in PubChem BioAssay (Tox21) are Potency values, retold here.
Potency is read from the fitted curve at half-maximal effect.

A short description of this assay: Caspase-3/7 induction in CHO-K1 cells by small molecules, qHTS cell viability counter screen (AID 1346979). Also: nearly all actives have a fitted effect of over 35% in size. The conditions noted are these: CellTiter-Fluor fluorescence, 17 h; series mostly up to 92.4 µM. The method, boiled down: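 Viability readout by fluorescence (CellTiter-Fluor) on wild-type CHO-K1 cells exposed for 16hr at 37C and 5% CO2 to compounds delivered in DMSO; reagent incubated 1hr before reading.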
A general note: qHTS replaces the single test concentration by a dilution series.
As for `CC(C)(c1ccc(O)c(-c2ccccc2)c1)c1ccc(O)c(-c2ccccc2)c1`, the Potency is 43.3 µM (active).
The figure for `N#CCCC(Br)(C#N)CBr` (configuration not stated) is 30.6 µM (active).
Consider `O=c1ssc(Cl)c1Cl`, for which the Potency is 27.3 µM (active).
`c1cc[c]([Sb]([c]2ccccc2)[c]2ccccc2)cc1`: the Potency was 68.6 µM (active).
For `C=CC(=O)OCCCCOC(=O)C=C`, the Potency is 24.3 µM (active).
In the case of `ClCc1ccccc1CCl`, the Potency is 61.1 µM (active).
Then `CCC(C)(C)C(=O)OC1=C(c2ccc(Cl)cc2Cl)C(=O)OC12CCCCC2`, with “inactive”.
The entry for `CCC(C)c1cc(C(C)(C)C)cc(-n2nc3ccccc3n2)c1O` (configuration not stated) is “inactive”; for `Oc1ccc(C(=C(Cl)Cl)c2ccc(O)cc2)cc1` it is 61 µM (active).
With `CC(C)OC(=S)S`, the Potency was 27.3 µM (active).
As for `c1ccc(OCC2CO2)cc1` (configuration not stated), the Potency entry was “inactive”.
As to `CCCCN(CCCC)C(=S)[S-].CCCCN(CCCC)C(=S)[S-].[Zn+2]`, the Potency is 21.7 µM (active).
Take `Oc1ccc(C2(c3ccc(O)cc3)c3ccccc3-c3ccccc32)cc1`: the Potency is 68.6 µM (active).
The figure for `O=C(Nc1ccc2[nH]ccc2c1)c1cc2cc(F)ccc2n1Cc1cccc(F)c1` is 30.6 µM (active).
Take `CCc1ccccc1C`: the Potency result is “inactive”.
With `CCCCCCCCCCCCCC[P+](CCCCCC)(CCCCCC)CCCCCC` (tested in a mixture with another compound), the Potency is 4.33 µM (active).
The entry for `CCCSP(=O)(OCC)SCCC` is “inactive”.
Then `CCCCCCCCCCCCCCCCCCn1cc[n+](C)c1`, with 4.3 µM (active); and `CN(C)S(=O)(=O)N(SC(F)(Cl)Cl)c1ccccc1`, with 7.7 µM (active); and `[CH3][Hg][Cl]`, with 7.67 µM (active).
As for `C=CC(=O)OCC(COC(=O)C=C)(COC(=O)C=C)COC(=O)C=C`, the Potency is 3.86 µM (active).
For the molecule `COC[C@H](C)N(C(=O)CCl)c1c(C)csc1C`, the Potency result is “inactive”.
